In PubChem BioAssay (Tox21):
Inconclusive results are not listed. Entries that show only a call come without a potency. Unmarked numbers belong to inactive results. Activity calls are given as the source filed them. Unless noted, calls follow the shape of the dose curve; as a rule, active = well fitted curve in the direction sought with a large enough effect in the repeat runs; inconclusive = weak or mixed curves; inactive = no such curve, though single readings can be large; an effect the other way counts as inactive or inconclusive.

Key:
[1] = qHTS assay to identify small molecule antagonists of the thyroid receptor (TR) signaling pathway - cell viability counter screen (AID 743064); also: nearly all actives have a fitted effect of over 50% in size; also: potency is read from the fitted curve at half-maximal effect
In short: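 GH3.TRE-Luc rat pituitary cells dosed after 4 hr plating, co-stimulated with T3 at 1 nM final, incubated 23.5 h at 37 C. Viability measured in the same wells by CellTiter-Fluor fluorescence after 30 min further at 37 C.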

[2] = qHTS assay to identify small molecule antagonists of the thyroid receptor (TR) signaling pathway (AID 743065); also: nearly all actives have a fitted effect of over 55% in size; also: potency is read from the fitted curve at half-maximal effect
In short: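 Antagonism measured as loss of luciferase signal in GH3 cells stably carrying a TRE-luciferase reporter, co-treated with compound and T3 (1 nM final) for 23.5 h at 37 C. Viability was read in the same well by CellTiter-Fluor.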

[3] = tested on: thyroid hormone receptor (rat, GH3 cells); experiment: qHTS assay to identify small molecule agonists of the thyroid receptor (TR) signaling pathway (AID 743066; calls by dose curve)
[4] = qHTS assay to identify small molecule antagonists of the estrogen receptor alpha (ER-alpha) signaling pathway - cell viability counter screen (AID 743074; calls by dose curve;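 also: HEK293 cells carrying ER-alpha-UAS-bla reporter stimulated with 17beta-estradiol; nearly all actives have a fitted effect of over 45% in size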)
[5] = target: Aromatase (Homo sapiens) (UniProt P11511); experiment: qHTS assay to identify aromatase inhibitors (AID 743083); also: nearly all actives have a fitted effect of over 55% in size
[6] = qHTS assay to identify aromatase inhibitors - cell viability counter screen (AID 743084);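 also: cells stimulated with testosterone during compound exposure; nearly all actives have a fitted effect of over 55% in size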
[7] = target: Peroxisome proliferator-activated receptor gamma (Homo sapiens) (UniProt P37231); experiment: qHTS assay to identify small molecule agonists of the peroxisome proliferator-activated receptor gamma (PPARg) signaling pathway (AID 743094; active = well fitted activation curve with a large enough effect in the signal ratio in the repeat runs, not every such curve was filed as active; the % refers to the signal ratio)
In short: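 Fluorescence-based beta-lactamase readout in HEK293H PPARg UAS-bla cells after 17 h compound exposure (37C) and 1 h B/G FRET substrate incubation at room temperature.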

[8] = target: Peroxisome proliferator-activated receptor gamma (Homo sapiens) (UniProt P37231); experiment: qHTS assay to identify small molecule antagonists of the peroxisome proliferator-activated receptor gamma (PPARg) signaling pathway (AID 743191; calls by dose curve; also: nearly all actives have a fitted effect of over 30% in size)
In short: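 Beta-lactamase reporter under UAS control in HEK293H PPARg-bla cells; compound treatment 17 h at 37C. Read-out: fluorescence intensity after 1 h room-temperature incubation with LiveBLAzer B/G FRET substrate.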

[9] = qHTS assay to identify small molecule antagonists of the peroxisome proliferator-activated receptor gamma (PPARg) signaling pathway - cell viability counter screen (AID 743194); details: Potency: co-treated with 50 nM rosiglitazone; also: nearly all actives have a fitted effect of over 55% in size
In short: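 Viability was measured as CellTiter-Glo luminescence in GeneBLAzer PPARg UAS-bla HEK293H cells. These cells had been exposed 17 h at 37 C to compounds together with rosiglitazone at 50 nM final, with the beta-lactamase readout taken in the same wells.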

[10] = qHTS assay for small molecule agonists of the antioxidant response element (ARE) signaling pathway (AID 743202; active = well fitted activation curve with a large enough effect in the signal ratio in the repeat runs, not every such curve was filed as active; the % refers to the signal ratio; also: potency is read from the fitted curve at half-maximal effect)
In short: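 Beta-lactamase reporter activity, read as fluorescence intensity, reflects ARE/Nrf2 pathway induction in HepG2 cells after 16 h compound exposure at 37 C; substrate loading was 2 h at room temperature.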

[11] = qHTS assay for small molecule agonists of the antioxidant response element (ARE) signaling pathway - cell viability counter screen (AID 743203; calls by dose curve; also: nearly all actives have a fitted effect of over 55% in size)
In short: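 Parallel cytotoxicity read-out for the ARE-bla screen: HepG2 reporter cells, 16 hrs with compounds, then CellTiter-Glo luminescence.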

[12] = qHTS assay for small molecule activators of the heat shock response signaling pathway (AID 743210; active = well fitted activation curve with a large enough effect in the signal ratio in the repeat runs, with a control signal flat, not every such curve was filed as active; the % refers to the signal ratio;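 also: HeLa cells with beta-lactamase reporter driven by heat shock elements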)
In short: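 Fluorescence from a cleaved B/G FRET substrate (2.5 h, room temp) reports HSE-driven beta-lactamase in HeLa cells treated 5 h at 37 C with DMSO-dissolved compounds.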

[13] = qHTS assay to identify small molecule antagonists of the estrogen receptor alpha (ER-alpha) signaling pathway using the BG1 cell line - cell viability counter screen (AID 743081);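 also: compound given together with 17beta-estradiol as the ER stimulus; nearly all actives have a fitted effect of over 45% in size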
[14] = target: Aryl hydrocarbon receptor (Homo sapiens) (UniProt P35869); experiment: qHTS assay to identify small molecule that activate the aryl hydrocarbon receptor (AhR) signaling pathway (AID 743085); also: nearly all actives have a fitted effect of over 15% in size; also: potency is read from the fitted curve at half-maximal effect;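 as to activation: HG2L7.5c1 human HepG2 liver cells with stably integrated DRE-driven firefly reporter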
In short: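 HepG2 cells stably carrying a 20-DRE firefly luciferase reporter (HG2L7.5c1) treated with compound for 24 hr at 37C. Luciferase read by ONE-Glo luminescence, with CellTiter-Fluor viability read first.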

[15] = qHTS assay to identify small molecule that activate the aryl hydrocarbon receptor (AhR) signaling pathway - cell viability counter screen (AID 743086);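 also: HepG2 liver cells carrying the AhR DRE luciferase reporter; nearly all actives have a fitted effect of over 45% in size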
In short: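 Cytotoxicity counter screen: CellTiter-Fluor signal (30 min, 37 C) in 4000 HepG2 cells/well carrying the DRE-luciferase reporter, following 24 h compound exposure at 37 C.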

[16] = qHTS assay for small molecule activators of the heat shock response signaling pathway - cell viability counter screen (AID 743209); also: nearly all actives have a fitted effect of over 50% in size
In short: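 To flag cytotoxic compounds, HSE-bla HeLa cells plated at 1500 cells/well were dosed for 5 h at 37 C, followed by the reporter FRET read and then CellTiter-Glo, with luminescence recorded 30 min after reagent addition.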

[17] = target: Estrogen receptor (Homo sapiens) (UniProt P03372); experiment: qHTS assay to identify small molecule agonists of the estrogen receptor alpha (ER-alpha) signaling pathway (AID 743075; calls by dose curve;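 also: HEK293 GripTite cells with ER-alpha and UAS-driven beta-lactamase reporter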)
[18] = target: Estrogen receptor (Homo sapiens) (UniProt P03372); experiment: qHTS assay to identify small molecule agonists of the estrogen receptor alpha (ER-alpha) signaling pathway using the BG1 cell line (AID 743079); details: BG1Luc4E2 cells, ERE-luciferase agonist, 22 h; also: nearly all actives have a fitted effect of over 20% in size
[19] = qHTS assay to identify small molecule antagonists of the estrogen receptor alpha (ER-alpha) signaling pathway using the BG1 cell line (AID 743080; calls by dose curve;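 also: BG1 cells stimulated with 17beta-estradiol alongside compound; nearly all actives have a fitted effect of over 25% in size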)
In short: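 BG1-Luc-4E2 cells (endogenous full-length ER-alpha, 4xERE luciferase) hormone-starved 5 days in charcoal-stripped FBS, plated 4,000/well for 24 h, then compound plus 17beta-estradiol for 21.5 h at 37 C; ONE-Glo luminescence read.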

Chain of Aryl hydrocarbon receptor (Homo sapiens) (P35869 whole entry, looked up): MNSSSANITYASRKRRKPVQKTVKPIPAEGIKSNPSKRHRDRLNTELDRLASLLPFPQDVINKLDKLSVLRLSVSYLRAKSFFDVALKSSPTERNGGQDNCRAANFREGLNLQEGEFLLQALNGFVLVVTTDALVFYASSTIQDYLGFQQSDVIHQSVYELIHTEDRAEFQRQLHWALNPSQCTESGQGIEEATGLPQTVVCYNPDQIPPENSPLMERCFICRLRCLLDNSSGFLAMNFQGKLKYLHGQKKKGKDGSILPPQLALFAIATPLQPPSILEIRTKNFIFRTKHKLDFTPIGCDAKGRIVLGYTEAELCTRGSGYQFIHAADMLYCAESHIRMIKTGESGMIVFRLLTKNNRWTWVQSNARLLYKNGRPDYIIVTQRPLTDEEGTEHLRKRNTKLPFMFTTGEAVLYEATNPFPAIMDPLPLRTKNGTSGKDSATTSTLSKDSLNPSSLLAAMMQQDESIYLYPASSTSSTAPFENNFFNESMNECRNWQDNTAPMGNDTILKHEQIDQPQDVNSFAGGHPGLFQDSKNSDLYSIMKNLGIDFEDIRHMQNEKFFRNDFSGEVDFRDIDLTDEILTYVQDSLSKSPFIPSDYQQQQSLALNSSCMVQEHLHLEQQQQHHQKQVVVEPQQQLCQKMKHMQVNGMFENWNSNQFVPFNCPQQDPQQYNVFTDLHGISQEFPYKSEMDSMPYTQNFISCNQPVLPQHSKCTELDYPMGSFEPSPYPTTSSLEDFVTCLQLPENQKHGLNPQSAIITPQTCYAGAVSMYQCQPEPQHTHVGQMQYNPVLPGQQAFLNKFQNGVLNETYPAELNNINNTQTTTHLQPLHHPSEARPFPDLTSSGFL
Chain of Aromatase (Homo sapiens) (P11511 whole entry, looked up): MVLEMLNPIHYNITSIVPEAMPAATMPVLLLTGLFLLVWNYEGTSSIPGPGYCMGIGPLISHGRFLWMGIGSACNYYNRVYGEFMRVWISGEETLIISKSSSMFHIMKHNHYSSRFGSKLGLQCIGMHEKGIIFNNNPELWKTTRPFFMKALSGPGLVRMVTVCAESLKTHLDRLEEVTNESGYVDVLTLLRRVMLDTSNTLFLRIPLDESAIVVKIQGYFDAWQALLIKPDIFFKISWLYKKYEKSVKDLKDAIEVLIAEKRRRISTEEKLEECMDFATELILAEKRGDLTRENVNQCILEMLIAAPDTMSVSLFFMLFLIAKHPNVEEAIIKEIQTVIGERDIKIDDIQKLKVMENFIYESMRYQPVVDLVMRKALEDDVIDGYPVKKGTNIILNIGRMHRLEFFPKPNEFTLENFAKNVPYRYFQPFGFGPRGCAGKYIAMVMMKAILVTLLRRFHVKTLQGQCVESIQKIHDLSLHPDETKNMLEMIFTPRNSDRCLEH
Chain of Estrogen receptor (Homo sapiens) (P03372 whole entry, looked up): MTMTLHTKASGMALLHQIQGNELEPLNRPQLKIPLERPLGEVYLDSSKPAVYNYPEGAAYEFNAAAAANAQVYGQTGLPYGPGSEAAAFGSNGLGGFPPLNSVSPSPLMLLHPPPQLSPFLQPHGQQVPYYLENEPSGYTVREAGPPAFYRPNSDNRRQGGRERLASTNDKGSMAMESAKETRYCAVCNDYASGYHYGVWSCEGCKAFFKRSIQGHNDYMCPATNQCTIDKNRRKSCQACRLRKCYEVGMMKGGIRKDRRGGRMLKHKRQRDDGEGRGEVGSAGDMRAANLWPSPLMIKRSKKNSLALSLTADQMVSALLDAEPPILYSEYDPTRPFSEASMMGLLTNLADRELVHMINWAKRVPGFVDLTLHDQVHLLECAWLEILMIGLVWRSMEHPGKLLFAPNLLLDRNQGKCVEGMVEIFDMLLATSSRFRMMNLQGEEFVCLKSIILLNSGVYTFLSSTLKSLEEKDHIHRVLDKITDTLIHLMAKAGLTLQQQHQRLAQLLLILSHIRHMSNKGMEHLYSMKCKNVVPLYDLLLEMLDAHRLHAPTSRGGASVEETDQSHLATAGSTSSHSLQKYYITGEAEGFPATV
Chain of Peroxisome proliferator-activated receptor gamma (Homo sapiens) (P37231 whole entry, looked up): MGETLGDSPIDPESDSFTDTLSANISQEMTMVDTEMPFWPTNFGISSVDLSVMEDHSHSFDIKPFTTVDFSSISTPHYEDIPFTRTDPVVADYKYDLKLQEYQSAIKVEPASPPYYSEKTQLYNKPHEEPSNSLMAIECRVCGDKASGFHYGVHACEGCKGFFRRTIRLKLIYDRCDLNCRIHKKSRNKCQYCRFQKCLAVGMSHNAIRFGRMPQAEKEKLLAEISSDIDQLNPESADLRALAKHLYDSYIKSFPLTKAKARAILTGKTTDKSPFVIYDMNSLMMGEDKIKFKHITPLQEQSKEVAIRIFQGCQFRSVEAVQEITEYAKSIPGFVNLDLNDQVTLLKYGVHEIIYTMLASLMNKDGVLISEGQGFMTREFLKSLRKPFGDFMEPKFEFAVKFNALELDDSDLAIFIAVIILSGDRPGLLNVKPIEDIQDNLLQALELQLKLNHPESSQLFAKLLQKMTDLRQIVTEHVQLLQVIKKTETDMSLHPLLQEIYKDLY

Row | SMILES | Potency [1] | Potency [2] | Potency [3] | outcome [4] | Potency [5] | Potency [6] | outcome [7] | Potency [8] | Potency [9] | Potency [10] | Potency [11] | outcome [12] | Potency [13] | Potency [14] | outcome [15] | Potency [16] | Potency [17] | activation ([18]; at 95 µM (top of the series)) [%] | Potency [19] | activation ([18]; at 70.3 µM (top of the series)) [%]
1 | CCN(CC)CCOC(=O)C(C)(c1ccccc1)c1ccccc1 | 26.6 µM (active) | 26.6 µM (active) | inactive | inactive | inactive | inactive | inactive | inactive | inactive | inactive | inactive | inactive |  |  |  |  |  |  |  | 
2 | CC(C=O)Cc1ccc2c(c1)OCO2 (configuration not stated) | inactive | inactive | inactive | inactive | inactive |  | inactive |  | inactive | inactive | inactive | inactive | inactive | inactive | inactive | inactive |  |  |  | 
3 | CN1CCN(C(=O)O[C@H]2c3nccnc3C(=O)N2c2ccc(Cl)cn2)CC1 | inactive | inactive | inactive | inactive | inactive | inactive | inactive | inactive | inactive |  | inactive | inactive | inactive | inactive | inactive | inactive |  |  |  | 
4 | CCOC(=O)N(C)C(=O)CSP(=S)(OCC)OCC | inactive | inactive | inactive | inactive |  | inactive | inactive | inactive |  |  | inactive | inactive | inactive | 15.4 µM (active) | inactive |  |  |  |  | 
5 | C[C@]12CC[C@H]3[C@@H](CC=C4C[C@@H](O)CC[C@@]43C)[C@@H]1CC[C@@H]2O | inactive | inactive | inactive | inactive | inactive | inactive |  |  | inactive | inactive | inactive |  | inactive | inactive | inactive | inactive |  |  |  | 
6 | COc1ccc(C(=O)N2CCCC2=O)cc1 | inactive | inactive | inactive | inactive | inactive | inactive | inactive | inactive | inactive | inactive | inactive |  | inactive | inactive | inactive | inactive |  |  |  | 
7 | O=C(O)C(Br)CBr (configuration not stated) | inactive | inactive | inactive | inactive | inactive | inactive |  |  | inactive | 27.8 µM (active) | inactive | inactive | inactive | inactive | inactive | inactive | inactive | -6.3 | inactive | 
8 | O=C(Nc1ccccc1)c1ccccc1I | inactive | inactive | inactive | inactive |  | inactive |  |  | inactive | 21.7 µM (active) | inactive |  | inactive | 48.6 µM (active) | inactive |  | inactive |  | inactive | 0.753
9 | CC1=NNC(=O)N(/N=C/c2cccnc2)C1 | inactive | inactive | inactive | inactive | inactive | inactive | inactive |  |  | inactive | inactive |  | inactive |  | inactive |  |  |  |  | 
10 | CC(C)(C)OC(=O)c1ncn2c1[C@@H]1CCCN1C(=O)c1c(Br)cccc1-2 | inactive | inactive | inactive | inactive | inactive | inactive | inactive | inactive | inactive |  | inactive | inactive | inactive |  | inactive | inactive |  |  |  | 
11 | COC(C)(C)C | inactive | inactive | inactive | inactive | inactive | inactive |  |  | inactive | inactive | inactive | inactive | inactive | inactive | inactive | inactive |  |  |  | 
12 | O=C(CCN1CC1)OCC(CO)(COC(=O)CCN1CC1)COC(=O)CCN1CC1 | inactive | inactive | inactive | inactive | inactive |  | inactive | inactive | inactive |  | inactive | inactive | inactive | inactive | inactive | inactive |  |  |  | 
13 | ClCCOCOCCCl | inactive | inactive | inactive | inactive | inactive | inactive | inactive |  | inactive |  | inactive | inactive | inactive | inactive | inactive | inactive |  |  |  | 
14 | COc1cc(OC)nc(Sc2cccc(Cl)c2C(=O)O)n1 | inactive | inactive | inactive | inactive | inactive | inactive | inactive | inactive |  | inactive | inactive | inactive | inactive |  | inactive | inactive |  |  |  | 
15 | COC(=O)c1ccccc1S(=O)(=O)NC(=O)Nc1nc(C)cc(C)n1 | inactive | inactive | inactive | inactive | inactive | inactive | inactive | inactive |  | inactive | inactive |  | inactive | inactive | inactive | inactive |  |  |  | 
